Compounds with a hit are over-represented: about 1.2% of the library has one in this group of screens.
Tb PGK inh: T. brucei PGK inhibition; PGK/GAPDH coupled, Kinase-Glo luminescence, 60 min; Potency, µM (highest dose often 57.5 µM), for the others: at the top dose activity change, negative = inhibition, usual class: inhibitors; 380,000 compounds, 0.043% hits; AID 602233; also: potency is read from the fitted curve at half-maximal effect; nearly all actives have a fitted effect of over 60% in size
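Recombinant glycosomal PGK reaction used 1,3-bisphosphoglycerate generated in-well by GAPDH (100nM final) in 100mM TEA pH 7.6, 5mM MgCl2, 0.01% Tween-20. After 60 minutes at room temperature, ATP was read by Kinase-Glo Plus luminescence end-point.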
GoLoco inh red: blocks human Gai1 binding to RGS12 GoLoco peptide, red readout. 230,000 compounds, 0.44% hits. P63096. Potency, µM (highest dose often 61.6 µM), without a hit: at the top dose activity, negative = inhibition, hits mostly inhibitors. Gai1:RGS12 GoLoco peptide FP, rhodamine, 10 min; active = well fitted inhibition curve with a large enough effect, not every such curve was filed as active; inactive = no such curve, though single readings can be large or run the other way; also: potency is read from the fitted curve at half-maximal effect; nearly all actives have a fitted effect of over 30% in size
Target sequence (P63096 whole entry, looked up): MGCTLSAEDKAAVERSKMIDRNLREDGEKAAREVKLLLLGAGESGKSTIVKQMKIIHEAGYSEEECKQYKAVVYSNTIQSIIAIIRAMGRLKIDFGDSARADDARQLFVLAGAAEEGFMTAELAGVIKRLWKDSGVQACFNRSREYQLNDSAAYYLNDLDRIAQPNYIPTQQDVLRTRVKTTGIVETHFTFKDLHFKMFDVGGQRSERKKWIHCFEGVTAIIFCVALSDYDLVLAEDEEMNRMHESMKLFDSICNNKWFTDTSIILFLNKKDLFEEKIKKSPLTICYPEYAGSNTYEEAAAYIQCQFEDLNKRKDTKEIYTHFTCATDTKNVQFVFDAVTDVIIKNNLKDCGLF
GCN5L2 inh: GCN5L2 (KAT2A) acetyltransferase inhibition | GCN5L2 HAT assay, ThioGlo1 CoA-SH fluorescence | Potency, µM (highest dose often 58.9 µM), for inactives: at the highest dose activity change, negative = inhibition, hits mostly inhibitors | 390,000 compounds, 0.21% hits | AID 504327; also: potency is read from the fitted curve at half-maximal effect
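Free CoA generated was detected with ThioGlo1 (50uM) fluorescence at Ex340nm/Em540nm, read immediately and after 20 min at room temperature. Enzyme, 20 nM in HEPES pH 7.5 buffer, saw compounds 15 min before adding 75uM H3(1-25) peptide and 70uM acetyl-CoA.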
Pin1 inh: human Pin1 inhibition; 390,000 compounds, 0.009% hits; Q13526; Potency, µM (series often up to 115 µM), without a hit: at the top dose activity, negative = inhibition, hits mostly inhibitors; Pin1 FP peptide displacement, HiFluor488, 10 min; AID 504891; active = well fitted inhibition curve with a large enough effect in the polarisation, with a control signal flat, not every such curve was filed as active; inconclusive = small, poorly fitted or top-dose-only effect, or effect the other way, or a change in a side signal; inactive = no such curve, though single readings can be large or run the other way; the % refers to the polarisation; also: potency is read from the fitted curve at half-maximal effect
Target sequence (Q13526 whole entry, looked up): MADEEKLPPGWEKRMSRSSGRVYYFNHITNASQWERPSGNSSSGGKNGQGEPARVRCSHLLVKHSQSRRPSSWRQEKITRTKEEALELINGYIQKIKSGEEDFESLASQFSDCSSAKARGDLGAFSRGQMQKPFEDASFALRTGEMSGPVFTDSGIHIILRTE
PI5P4K alpha inh: blocks human PI5P4K alpha kinase activity | 330,000 compounds, 1.2% hits | PI5P4Kalpha enzyme, ADP-Glo luminescence, 60 min; hits give low values | max response, % | P48426; active = max response of -50% or lower; inconclusive = between -30% and -50%; inactive = -30% or higher; also: value at the top dose of about 77 µM
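Compounds were pin-transferred onto PI5P4Kalpha and substrate in HEPES pH 7.4 buffer with EGTA, CHAPS and 5% DMSO. ATP (5 microM final) started the reaction, which ran 60 minutes at room temperature before ADP-Glo detection.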
PI4K2A block: PI4K2A (human) kinase inhibition | purified PI4K2A, ADP-Glo luminescence, 1 h; hits give low values | 420,000 compounds, 0.13% hits | activity change, negative = inhibition, % at 76.9 µM; in the data active = activity change below about -50%; inconclusive = mostly about -30% to -49%;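 also: -100% = wells without enzyme as full effect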
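ADP-Glo luminescence measured ADP generated by PI4K2A enzyme (4 ug/mL before mixing) with 1.2 mM PI substrate (pre-mix) and 300 microM ATP (pre-mix). Tris pH7.5 buffer with MgCl2, Triton X-100; 1 h reaction at ambient temperature.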
* = called active by the depositor; i = inactive; ? = inconclusive; / = no result given; [ ] = remark or other dose. Unless noted, calls follow the shape of the dose curve; as a rule, active = well fitted curve in the direction sought with a large enough effect; inconclusive = small, poorly fitted or top-dose-only effect, or another doubt; inactive = no such curve, though single readings can be large; an effect the other way counts as inactive or inconclusive. Unless noted, % is scaled to controls: 0 for no effect and ±100 for the full control effect.

SMILES	Tb PGK inh	GoLoco inh red	GCN5L2 inh	Pin1 inh	PI5P4K alpha inh	PI4K2A block
CCOc1ccccc1N1CCN(c2nc3ccccc3nc2C(C#N)C(=O)OC)CC1 (stereo unspecified)	6%	1%	-2%	?	-3	9
CC1=C(C)CS(=O)N(S(=O)(=O)c2ccccc2)C1 (stereo unspecified)	-9%	-5%	1%	5%	/	-13
Nc1ccc2c(c1)-c1ccccc1S(=O)(=O)N2	-4%	2µM*	-2%	-26%	?	5
CCCC[C@H]1CCCO[C@@](C(=O)NCc2ccccn2)(C(F)(F)F)C1	/	/	/	1%	/	/
Cc1ccc([C@@H]2CC=C(C(=O)O)[C@H](c3ccc(C(C)(C)C)cc3)N2S(=O)(=O)c2ccc(C)cc2)cc1	-5%	/	?	/	-23	-1
COc1ccc(S(=O)(=O)c2c(N)n(Cc3ccco3)c3nc4ccccc4nc23)cc1	-8%	44%	-16%	?	-89*	?
O=C1CCc2cc(S(=O)(=O)Nc3ccc4c(c3)OCCO4)ccc2N1	/	/	/	-2%	/	4
COc1ccc(C(C(=O)NC(C)(C)C)N(C(=O)CNC(=O)c2cccs2)c2ccc(C(C)C)cc2)cc1OC (stereo unspecified)	5%[11.5 µM]	7%	-6%	-1%	/	-4
O=C(CNS(=O)(=O)c1ccc(Cl)cc1)N/N=C/c1ccco1	i	9%	-1%	-6%	1	-2
Cn1ccsc1=NC(=O)c1ccc([N+](=O)[O-])o1	-10%	/	?	?	-60*	-10
O=c1c(-c2c(O)cc(O)c3c(=O)cc(-c4ccc(O)cc4)oc23)c(-c2ccc(O)cc2)oc2cc(O)cc(O)c12	?	13%	-22%	?	-83*	?
O=C(CSc1nnnn1-c1ccc(O)cc1)c1cc2ccccc2o1	-8%	11%	-3%	?	-7	3
CC(=O)c1cccc(NC(=O)CSc2nc(=O)n(Cc3cccnc3)c3c2CCC3)c1	-1%	/	-3%	1%	/	3
Cc1nc2scc(-c3ccccc3)c2c(=O)n1N=C1C=CC(=O)C=C1	i	12%	-2%	-11%	-101*	-8
Cc1ccc(-c2ccc(CCC(=O)O)n2C(C)C)cc1	0%	-10%	-1%	1%	3	0
C[N+]1(C)CCC(=C2c3ccccc3CC(=O)c3sccc32)CC1	i	14µM*	2%	-11%	/	?
COc1cc(/C=C2/C(=O)ON=C2C)cc(Cl)c1O	-10%	/	-4%	8%	-59*	-6
O=C(N/N=C/c1ccc(-c2ccc(Cl)c(C(=O)O)c2)o1)c1cc2c(ccc3ccccc32)o1	?	24%	-27%	/	-80*	-6
O=C1Nc2cc(C(=O)NCCCN3CCCC3)ccc2S/C1=C/c1cccc(Cl)c1	-9%	/	/	/	-51*	1
O=C(Cc1cccs1)N/N=C/C=C/c1ccco1	-3%	80%	?	-17%	-58*	-15
CCOc1ccc(S(=O)(=O)N2CCOCC2)cc1NS(=O)(=O)c1ccc(OC)c([N+](=O)[O-])c1	-1%	/	-7%	2%	-4	1
Cc1sc2nc(SCC(=O)Nc3ccc(S(N)(=O)=O)cc3)[nH]c(=O)c2c1C	-6%	/	?	26%	4	-2
Cc1cc(C)cc(NC(=O)CSc2nc3ccccc3nc2N2CCCC2)c1	1%	/	?	20%	10	4
C[C@H](CO)N1C[C@H](C)[C@@H](CN(C)Cc2ccc(-c3ccccc3)cc2)Oc2c(NS(=O)(=O)c3ccccc3)cccc2C1=O	-4%	/	-7%	?	-3	-4
CCN1CCN(Cc2ccc(NC(=O)c3cc(NC(=O)c4ccno4)cc(OC)c3)cc2C(F)(F)F)CC1	-2%	13%	-10%	-5%	-3	-4
Cn1c[n+](C)cc1/C=N/O	-2%	4µM*	-6%	1%	-17	-5
O=C1N/C(=N/S(=O)(=O)c2ccccc2)S/C1=C/c1cccnc1	i	15%	-7%	-13%	-57*	-18
COc1ccc2c(Cl)c(C(=O)OCC(=O)c3ccc4c(c3)NC(=O)CO4)sc2c1Cl	-2%	-2%	8%	-8%	-1	-4
CCc1ccc2[nH]c(=O)c(C3C(C#N)=C(N)Oc4c3ccc3cccnc43)cc2c1 (stereo unspecified)	0%	12%	-7%	?	-51*	-3

Source: PubChem BioAssay (National Center for Advancing Translational Sciences (NCATS))
